Screens deposited in PubChem by National Center for Advancing Translational Sciences (NCATS).
Shown are actives, neighbours in structure and some others; about 6.5% of the full set was active somewhere.
Vaccinia mCherry – vaccinia inhibition (mCherry reporter). AID 720579. Vaccinia virus mCherry reporter infection, fluorescence. Potency, µM (titrated, usually from 36.5 µM), for the others: top-dose activity change, negative = inhibition, usual class: inhibitors. 310,000 tested, 0.63% active; calls by dose curve; tested in A549 cells; further: potency means the concentration at half of the fitted maximal effect; nearly all actives have a fitted effect of over 35% in size
HCMV inh – inhibitors of human cytomegalovirus | activity change, negative = inhibition, % at 57.5 µM | AID 1259415 | HFF cells, HCMV-luciferase reporter, 72 h; stronger effect = lower value | 410,000 tested, 4.5% active; in the data active means activity change below about -60%; inconclusive means no clear call, values can overlap the other calls; inactive means above about -39%
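Screen run at 2 compound doses on HFFs infected with reporter HCMV, MOI 1 PFU/cell. Luciferase activity from cell lysates at 72 h post infection gave inhibition relative to buffer-only and Salinomycin wells.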
Marburg entry inh – inhibitors of Marburg virus binding or cell entry; Marburg virus pseudotyped entry inhibition, cell reporter; Potency, µM (top dose mostly 37.8 µM), for the others: at the highest dose activity change, negative = inhibition, usual class: inhibitors; 300,000 tested, 1.8% active; calls by dose curve; tested in HEK293 cells; further: potency means the concentration at half of the fitted maximal effect
Vaccinia Venus – vaccinia inhibition (Venus reporter) | Vaccinia virus Venus reporter expression, fluorescence | Potency, µM (doses to about 36.5 µM), for the others: at the top dose activity change, negative = inhibition, actives largely listed as inhibitors | 330,000 tested, 0.46% active | AID 720580; calls by dose curve; tested in A549 cells; further: potency means the concentration at half of the fitted maximal effect; nearly all actives have a fitted effect of over 30% in size
FMDV inh – antivirals against foot and mouth disease virus | FMDV antiviral cell-based qHTS | Potency, µM (highest dose often 57.9 µM), for the others: at the top dose activity change, negative = inhibition, hits mostly inhibitors | 410,000 tested, 1.2% active | AID 1159524; calls by dose curve; tested in HEK293T cells; further: read-out not given here; potency means the concentration at half of the fitted maximal effect; nearly all actives have a fitted effect of over 45% in size
LASV entry inh – Lassa virus entry inhibition. AID 540256. Potency, µM (highest dose often 37.9 µM), inactives show at the highest dose activity change, negative = inhibition, hits mostly inhibitors. 300,000 tested, 1.2% active. Lassa virus pseudotype entry inhibition, cell reporter; calls by dose curve; tested in HEK293 cells; further: potency means the concentration at half of the fitted maximal effect; nearly all actives have a fitted effect of over 50% in size
Numbers without * were called inactive; i = inactive; u = inconclusive; x = no result shown; [ ] = another dose, or the depositor's remark. On the % scale 0 is the no-effect control and ±100 the full control effect.

SMILES | Vaccinia mCherry | HCMV inh | Marburg entry inh | Vaccinia Venus | FMDV inh | LASV entry inh
CN(CC(=O)Nc1c(Cl)cccc1Cl)C(=O)C1CSC2(C)CCC(=O)N12 (configuration not stated) | -9.9% | -0.2 | -10.9% | -15.3% | -16.6% | 3.3%
COc1cccc(Cn2c(=O)n(-c3ccc(C)c(F)c3)c(=O)c3sc4ccccc4c32)c1 | 2.1% | u | -10.2%[46.1 µM] | 1.4% | 0.0% | 24.3%[46.1 µM]
CC[C@H](C)[C@@H]1NC(=O)CNC(=O)c2csc(n2)[C@H](C(C)(C)O)OC(=O)C(C)(C)[C@H](CCCC(C)(Cl)Cl)OC(=O)c2csc1n2 | 5.62µM* | -78.8* | x | 6.31µM* | -14.5% | x
CCSc1nnc(NC(=O)c2cnccn2)s1 | i | x | u | 0.8% | x | 21.4%
COc1ccc(C)cc1Nc1cc(C)nc(C)n1 | -14.1% | 4.7 | -22.0%[46.1 µM] | -4.1% | -19.7% | 4.9%[46.1 µM]
CC(C)(O)C#Cc1ccc(N2C(c3ccsc3)=Cc3ccc(F)cc3C2c2c[nH]c3ccccc23)cc1 (configuration not stated) | 23.5% | -63.5* | x | -1.2% | -12.9% | x
Nc1c(C(=O)Nc2ccccc2Cl)nnn1Cc1cccc(Cl)c1 | -14.7% | -14.2 | -17.1%[46.1 µM] | -5.3% | 4.6% | 1.2%[46.1 µM]
Cc1ccc(-c2csc(NC(=O)C3CC(=O)N(c4ccc5c(c4)OCCO5)C3)n2)o1 (configuration not stated) | -4.4% | x | x | -17.8% | x | x
O=C(COC(=O)CCc1ccc(S(=O)(=O)N2CCCCC2)cc1)Nc1cccc2ccccc12 | i | -106.3* | -2.8% | -5.4% | -18.9% | 5.3%
CCC1(C2CCN(Cc3ccc(OC)cc3)CC2)NC(=O)N(CC2COc3ccccc3O2)C1=O (configuration not stated) | -9.0% | x | x | -4.6% | -21.8% | x
CCOc1ccc(N(CC(=O)NC2CCCCC2)S(=O)(=O)c2ccc(C)cc2)cc1 | -10.8% | -39.8 | -1.1%[46.1 µM] | -4.7% | 18.8% | -15.1%
CC(=O)N1CCN(c2ccc(Nc3ncnc4c3oc3ccccc34)cc2)CC1 | -13.5%[1.46 µM] | u | u | u | 28.2µM* | u
O=C1O/C(=C/c2ccccc2)c2ccccc21 | -13.0% | 5.9 | 6.6% | -19.6% | 82.0% | 2.1%
Cc1nc(NCc2cccc3c2OCO3)sc1-c1ccn(CC2CCCN(C)C2)n1 (configuration not stated) | -7.0% | x | x | 11.7% | 33.5% | x
O=C(NC1=NC2CCCCC2N1)c1ccccc1 (configuration not stated) | i | -5.5 | u | -5.9% | 12.6µM* | u
CCCCn1c(N)c(N(CCC(C)C)C(=O)COC(=O)Cc2ccc(Cl)cc2)c(=O)[nH]c1=O | -8.7% | -10.4 | 12.6µM* | -10.9% | -28.1% | u
COc1ccc(-c2cc3nc4n(c(=O)c3s2)CCCCC4)cc1 | -13.6% | 30.7 | u | -3.8% | -8.8% | 3.7%[46.1 µM]
O=C1C2CCCN2C(c2ccccc2)N1c1ccc(Cl)cc1 (configuration not stated) | x | -96.6* | u | x | 6.1% | u
CCOC(=O)CSC(=S)NC(=O)c1ccc(OC)cc1 | i | -86.9* | -2.1% | -18.4% | -16.3% | 5.3%
CCN(CC)c1nc2c(S(=O)(=O)c3cccc(Cl)c3)nnn2c2ccsc12 | u | -61.1* | x | -24.0% | -18.0% | -20.2%[46.1 µM]
COc1ccc(NS(=O)(=O)c2cc(NC(=O)c3ccccc3F)ccc2N2CCCC2)cc1 | u | u | u | -24.5% | 66.1% | u
CCCC(C(=O)NC1CCCC1)N(C(=O)Cn1nnc(-c2ccc(C)o2)n1)c1ccccc1F (configuration not stated) | -3.8% | -8.0 | u | 4.6% | 6.0% | -16.6%[46.1 µM]
O=[N+]([O-])c1cccc(NNS(=O)(=O)c2ccccc2F)c1 | u | -7.6 | 8.91µM* | -19.9% | -0.1% | u
O=C(COc1ccc2ccccc2c1)Nc1ccncc1 | u | -99.7* | -3.5%[46.1 µM] | -20.8% | -13.3% | -1.0%
COc1ccccc1NC(=O)Nc1nc(CC(=O)NCc2ccc(F)cc2)cs1 | u | -40.0 | u | u | 39.8µM* | -1.2%
C/C(=C\C(=O)c1c(O)cc(C)oc1=O)N(C)C | 13.2% | -8.5 | 15.6%[46.1 µM] | 0.0% | 1.9% | 16.7%
CCOc1ccccc1NC(=O)c1nnn(CC(=O)Nc2ccccc2CC)c1N | -14.7% | -15.3 | -11.7%[46.1 µM] | -3.7% | -3.4% | 0.2%[46.1 µM]
Cc1ccc(CN2C(=O)CN(C3CCCCCC3)C(=O)C2c2ccc(F)cc2)cc1 (configuration not stated) | 4.3% | u | x | -2.3% | -1.0% | 16.8%[46.1 µM]
